From the supplement of paper PMC12024529

Test system: HEK293 WT BDD-FVIII-Gluc
Assay: secreted FVIII-Gluc luciferase Z-score vs DMSO control; higher = more FVIII-Gluc secretion
Settings: 5 µM
Method: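 Natural plant-compound library (480 compounds, ST catalogue IDs) screened on HEK293 cells stably expressing WT BDD-FVIII-Gaussia luciferase fusion at 5 µM. Secreted Gluc activity in the medium is given as a Z-score relative to DMSO controls.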

Going from `C/C(=C\COc1cc(=O)[nH]c2ccccc12)CCC(O)C(C)(C)O` (centres undefined) to `COc1cc(=O)n(C)c2c(OCC(O)C(C)(C)O)cccc12` (centres undefined), the “secreted FVIII-Gluc luciferase Z-score” value falls from -0.128 to -1.05.

First: Cc1cc(O)cc(O)c1
Second: O=c1c(-c2ccc(O)cc2)coc2cc(O)cc(O)c12
The “secreted FVIII-Gluc luciferase Z-score” value of the first is higher: 0.642 for the first, -1.4 for the second.

Going from `CC(C)[C@@H](C)/C=C/[C@@H](C)[C@H]1CC[C@H]2C3=CC=C4C[C@@H](O)CC[C@]4(C)[C@H]3CC[C@]12C` to `CC(C)CCCC(C)C1CCC2C3CC=C4CC(O)CCC4(C)C3CCC12C` (centres undefined), the “secreted FVIII-Gluc luciferase Z-score” value falls from 0.958 to 0.231.

First: CC(=O)OC1CCC2(C)C(=CCC3C2CC[C@]2(C)C(C(C)=O)CCC32)C1 (some centres undefined)
Second: CC12CCC3c4ccc(O)cc4CCC3C1CCC2=O (centres undefined)
The “secreted FVIII-Gluc luciferase Z-score” value of the first is lower: 0.0308 for the first, 0.301 for the second.

Going from `O=c1c(O)c(-c2cc(O)c(O)c(O)c2)oc2cc(O)cc(O)c12` to `COc1c(-c2ccc(O)c(O)c2)oc2cc(O)cc(O)c2c1=O`, the “secreted FVIII-Gluc luciferase Z-score” value falls from 0.93 to -0.415.

Going from `COc1cc(CNC(=O)CCCC/C=C/C(C)C)ccc1O` to `COc1cc2oc(-c3ccccc3)cc(=O)c2cc1O`, the “secreted FVIII-Gluc luciferase Z-score” value rises from -0.484 to 0.564.

Compared with `OC[C@@H]1OC(O)[C@@H](O)[C@H](O)[C@H]1O[C@H]1O[C@H](CO)[C@@H](O)[C@H](O)[C@H]1O` (some centres undefined), `NC[C@@H]1O[C@H](O[C@H]2[C@@H](O)[C@H](O[C@@H]3[C@@H](O)[C@H](N)C[C@H](N)[C@H]3O[C@H]3O[C@H](CN)[C@@H](O)[C@H](O)[C@H]3N)O[C@@H]2CO)[C@H](N)[C@@H](O)[C@@H]1O` is higher in “secreted FVIII-Gluc luciferase Z-score” value: 0.204 for the first, 0.572 for the second.

Compared with `COc1cc(/C=C/C(=O)N2CCCCC2=O)cc(OC)c1OC`, `COc1cc2c(Cc3c4c5c(cc(OC)c(OC)c5c5c(OC)c(OC)ccc35)CCN4C)c3c4c(cc(OC)c(OC)c4c2cc1OC)CCN3C` is lower in “secreted FVIII-Gluc luciferase Z-score” value: 1.28 for the first, -0.165 for the second.

Compared with `CC(=O)c1c(O)c(C)c(O)c2c1OC1=CC(=O)C(C(C)=O)C(=O)[C@@]12C` (some centres undefined), `O=C1C=CC2=C3c4cc(O)c(O)cc4CC3(O)COC2=C1O` (centres undefined) is higher in “secreted FVIII-Gluc luciferase Z-score” value: -5.07 for the first, 0.729 for the second.

Compared with `CO[C@@H]1[C@@H](OC2OC(C)C(OC3CC(C)(O)C(O)C(C)O3)C(N(C)C)C2O)[C@@H](CC=O)C[C@@H](C)[C@@H](OC2CCC(N(C)C)C(C)O2)/C=C/C=C/C[C@@H](C)OC(=O)C[C@H]1O` (some centres undefined), `C=C1CCC(O)C/C1=C\C=C1/CCCC2(C)C1CCC2C(C)CCCC(C)C` (centres undefined) is lower in “secreted FVIII-Gluc luciferase Z-score” value: 0.36 for the first, -1.24 for the second.

Going from `O=c1cc[nH]c(=S)[nH]1` to `CC1(C)C=Cc2c(c3ccccc3[nH]c2=O)O1`, the “secreted FVIII-Gluc luciferase Z-score” value rises from 0.275 to 0.817.

First: COc1ccccc1-c1cc(=O)c2cc(O)ccc2o1
Second: CC/C=C\C[C@H]1C(=O)CC[C@@H]1CC(=O)O
The “secreted FVIII-Gluc luciferase Z-score” value of the first is higher: 0.281 for the first, 0.253 for the second.
